Here are results for 16 compounds from PubChem BioAssay (NCI).

Test systems include HCT-15 colon; HT29 colon; SNB-75 CNS; SNB-19 CNS; U251 CNS; PC-3 prostate; SK-MEL-5 melanoma; UACC-62 melanoma; LOX IMVI melanoma; SK-MEL-28 melanoma.
Common to all, as to test: NCI-60 one-dose screen, 48 h (100 = growth as untreated, 0 = no growth, -100 = all killed)
Holding throughout (settings): 10 µM unless noted

Values joined by “and” are separate entries in the source; they are usually repeats but may differ in a detail not shown here. Identical values can stand only once. This is part of a sample that, as a whole, favours compounds with a hit. Of some 83,000 tested, about 20% had one in any assay.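 Single-concentration screen, 48 h exposure, 96-well plates. Endpoint: percent growth. Below 10 = active.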 A number with no mark means an inactive call. Active and inactive are the calls of the source.

For `N#Cc1c(-c2ccc(F)cc2)nc(SCc2ccc(F)cc2)nc1N1CCNCC1`, the growth in the test on HCT-15 colon was -42.8% (active); with HT29 colon, -79.1% (active); with SNB-75 CNS, 19.3%; in the test with SNB-19 CNS, 49.6%; in the test with U251 CNS, -95.5% (active); in the test on PC-3 prostate it was 11.3%. In addition, the growth with SK-MEL-5 melanoma was -67.4% (active); in the test on UACC-62 melanoma, -91.6% (active); in the test with LOX IMVI melanoma, -100% (active); with SK-MEL-28 melanoma it was -97.6% (active).
On to `O=C(Nc1nc2ccc([N+](=O)[O-])cc2s1)Nc1ccc(Cl)cc1Cl`, for which the growth is 49.1% in the test with HCT-15 colon; 64.7% with HT29 colon; -24.4% (active) in the test with SNB-75 CNS; 46.6% in the test with SNB-19 CNS; 11.4% in the test on U251 CNS; 47.3% in the test on PC-3 prostate. Also, the growth with SK-MEL-5 melanoma was 27.5%; in the test on UACC-62 melanoma, 56%; with LOX IMVI melanoma, 34.8%; with SK-MEL-28 melanoma it was 79.5%.
On to `CSc1ccc(OCc2nc3ccccc3n2-c2cccc(NS(C)(=O)=O)c2)cc1`, for which the growth in the test with HCT-15 colon was 115% and 93.4%; in the test on HT29 colon it was 109% and 110%; in the test with SNB-75 CNS, 79.6% and 68.9%; in the test on SNB-19 CNS, 102% and 85.6%; in the test with U251 CNS, 104% and 76.9%; in the test on PC-3 prostate, 80.5% and 93.4%. The growth with SK-MEL-5 melanoma was 98% and 104%; in the test on UACC-62 melanoma, 86.1% and 100%; in the test with LOX IMVI melanoma it was 88.9%; in the test with SK-MEL-28 melanoma, 119% and 99.1%.
As for `COc1ccc2c(c1)N=c1c-2cc2c(O)[nH]c(=S)n2c1=O`, the growth was 27.3% in the test on HCT-15 colon; 12.3% in the test on HT29 colon; 6.9% (active) in the test on SNB-75 CNS; 59.8% in the test with SNB-19 CNS; 30.9% in the test on U251 CNS; 37.7% in the test on PC-3 prostate. In addition, the growth in the test on SK-MEL-5 melanoma was 13.5%; in the test with UACC-62 melanoma it was 34.4%; in the test on LOX IMVI melanoma, 32.6%; in the test with SK-MEL-28 melanoma, 72.6%.
For `Cc1ccc(C(=O)Nc2cc(-n3ccnc3)cc(C(F)(F)F)c2)cc1-n1cc(-c2cnc3cccnn23)nn1`, the growth with HCT-15 colon was 97.4%; in the test on HT29 colon it was 39.2%; in the test with SNB-75 CNS it was 132%; in the test with SNB-19 CNS it was 118%; in the test on U251 CNS it was 112%; in the test with PC-3 prostate it was 123%. The growth is 73% with SK-MEL-5 melanoma, 19.5% with UACC-62 melanoma, 39.4% in the test with LOX IMVI melanoma and 34.6% in the test with SK-MEL-28 melanoma.
As to `C/C(=N/O)c1ccc(NC(=O)CSc2nnc(-c3ccc(-c4nc5ccc(Cl)cc5[nH]4)cc3)o2)cc1`, the growth in the test with HCT-15 colon is 78.1%; in the test with HT29 colon it was 31.4%; in the test on SNB-75 CNS it was -27.5% (active); with SNB-19 CNS, -86.7% (active); in the test on U251 CNS, -95.8% (active); with PC-3 prostate, -22.4% (active). Besides, the growth in the test with SK-MEL-5 melanoma was -60.4% (active); in the test on UACC-62 melanoma, -86.6% (active); in the test on LOX IMVI melanoma it was -100% (active); with SK-MEL-28 melanoma it was -100% (active).
Turning to `CN(C)CCCc1ccc(Nc2cnn(C)c(=O)c2Cl)cc1`, the growth is 96.6% with HCT-15 colon; 105% in the test on HT29 colon; 74.2% in the test on SNB-75 CNS; 103% with SNB-19 CNS; 105% in the test on U251 CNS; 91% in the test with PC-3 prostate. For the same compound, the growth with SK-MEL-5 melanoma is 93.2%; in the test with UACC-62 melanoma, 98.9%; with LOX IMVI melanoma, 101%; in the test with SK-MEL-28 melanoma, 111%.
For the compound `COc1cc(/C=C/C(=O)c2cnn(-c3cc(=O)[nH]c4ccc(Cl)cc34)c2C)cc(OC)c1OC`, the growth with HCT-15 colon was -40.2% (active); in the test on HT29 colon, -71.9% (active); with SNB-75 CNS, -11.4% (active); in the test with SNB-19 CNS, -68.9% (active); in the test on U251 CNS it was -65.7% (active); in the test with PC-3 prostate, -26.9% (active). Also, the growth with SK-MEL-5 melanoma was -88.9% (active); in the test on UACC-62 melanoma, -49.1% (active); in the test with LOX IMVI melanoma, -60.8% (active); in the test with SK-MEL-28 melanoma, -69.2% (active).
On to `COc1cc(CNC(=O)C[C@H](C)CCC=C(C)C)ccc1OCc1cn(-c2ccccc2Cl)nn1`, for which the growth in the test with HCT-15 colon was 53.8%; with HT29 colon, 76.7%; in the test on SNB-75 CNS, 60%; in the test with SNB-19 CNS, 61.3%; with U251 CNS it was 80.6%; with PC-3 prostate, 49.4%. Besides, the growth in the test on SK-MEL-5 melanoma is 5.29% (active); in the test on UACC-62 melanoma it was 39.6%; in the test on LOX IMVI melanoma, 56.4%; in the test on SK-MEL-28 melanoma it was 69.8%.
Consider `COc1cncc(-c2ccc3ncnc(N4CCc5ccc(Cl)cc54)c3c2)c1`, for which the growth with HCT-15 colon is 11.9%; in the test on HT29 colon, 31.4%; in the test on SNB-75 CNS, 24.3%; in the test with SNB-19 CNS it was 35.9%; in the test on U251 CNS it was 51%; with PC-3 prostate it was 6.75% (active). For the same compound, the growth is -16.7% (active) in the test on SK-MEL-5 melanoma, 16.3% in the test with UACC-62 melanoma, 6.64% (active) in the test with LOX IMVI melanoma and 48.6% with SK-MEL-28 melanoma.
As to `C/C(=N\Nc1ccc(C(=O)O)cc1)c1cnn(-c2cc(=O)[nH]c3ccc(C)cc23)c1C`, the growth was 97.4% in the test on HCT-15 colon; 100% in the test on HT29 colon; 91.9% in the test with SNB-75 CNS; 97.5% in the test with SNB-19 CNS; 102% with U251 CNS; 88.8% in the test with PC-3 prostate. For the same compound, the growth was 97.9% in the test on SK-MEL-5 melanoma, 91.5% in the test with UACC-62 melanoma, 94.9% in the test with LOX IMVI melanoma and 107% with SK-MEL-28 melanoma.
`OC1CCC(Cn2c(C(F)(F)F)cc3c(Cl)ncnc32)CC1` (stereo not given): the growth in the test with HCT-15 colon was -14.2% (active); with HT29 colon, 49.9%; in the test on SNB-75 CNS it was -71.6% (active); in the test with SNB-19 CNS it was -88.6% (active); with U251 CNS, 11.6%; with PC-3 prostate, 23.5%. The growth with SK-MEL-5 melanoma is -83.6% (active); in the test on UACC-62 melanoma it was -53.5% (active); in the test on LOX IMVI melanoma, -98.4% (active); in the test with SK-MEL-28 melanoma, 20.2%.
Consider `COc1cc(CNC(=O)C[C@H](C)CCC=C(C)C)ccc1OCc1cn(-c2ccc(Br)cc2)nn1`, for which the growth with HCT-15 colon is 82.4%; in the test on HT29 colon, 94.4%; with SNB-75 CNS, 47.3%; in the test on SNB-19 CNS, 57.7%; with U251 CNS it was 63.4%; with PC-3 prostate it was 81.4%. The growth in the test with SK-MEL-5 melanoma was 55.7%; in the test on UACC-62 melanoma, 65.1%; in the test with LOX IMVI melanoma, 74%; in the test with SK-MEL-28 melanoma, 96.5%.
Take `CCCCNc1ccc2c3c(cccc13)C(=O)N(NCC(O)COc1ccc3c(C)cc(=O)oc3c1)C2=O` (stereo not given): the growth in the test on HCT-15 colon is 77.3%; in the test with HT29 colon it was 100%; with SNB-75 CNS, 94.1%; with SNB-19 CNS, 83.9%; with U251 CNS, 96.5%; with PC-3 prostate, 84%. Also, the growth was 77.9% with SK-MEL-5 melanoma, 69.2% in the test with UACC-62 melanoma, 81.3% with LOX IMVI melanoma and 103% in the test on SK-MEL-28 melanoma.
On to `COc1ccc(-c2cc(C(=O)OCc3ccc(Br)cc3)nn2-c2ccc(S(C)(=O)=O)cc2)cc1OC`, for which the growth in the test with HCT-15 colon was 73.3%; in the test on HT29 colon, 87.3%; with SNB-75 CNS, 60.5%; with SNB-19 CNS, 84.6%; in the test with U251 CNS, 86.1%; with PC-3 prostate, 72.1%. The growth with SK-MEL-5 melanoma was 77.5%; with UACC-62 melanoma, 72.6%; in the test with LOX IMVI melanoma, 75.3%; with SK-MEL-28 melanoma, 102%.
On to `CCC(=O)c1c2c(c3ccc4c5ccccc5ccc4n13)C(=O)c1ccccc1C2=O`, for which the growth in the test on HCT-15 colon is 66.8%; with HT29 colon it was 94.2%; in the test on SNB-75 CNS, 113%; in the test with SNB-19 CNS it was 66.7%; in the test with U251 CNS it was 90.4%; in the test with PC-3 prostate it was 77.1%. Besides, the growth with SK-MEL-5 melanoma is -23.6% (active); in the test with UACC-62 melanoma, 54.9%; with LOX IMVI melanoma, 50.1%; with SK-MEL-28 melanoma, 76.4%.
